Measurements published in the supplement of paper PMC7695840.
Structures can show the parent of a compound that is named as a salt.

Experiments:
[1] = test system: Staphylococcus aureus MW2 delta-mecA (mecA-); assay: normalized GFP fluorescence (growth of mecA- strain) (fraction of control range); higher = more growth of mecA- strain; conditions: compound concentration: 150 uM; cefoxitin: subinhibitory; fluorescent label: GFP
Outline: (§1)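 Fluorescence from DsRed (540/590) and GFP (485/520) was recorded after 20 h of static growth at 37 °C and 90% humidity. The wells held a 1:1 mix of pre-induced S. aureus MW2 cells, gene-bearing with DsRed and gene-deleted with GFP, in LB with a daily-set subinhibitory antibiotic dose, dispensed at 5 µL/well onto 150 μM compound (1.5% DMSO) in 1536-well plates, single replicate. Each channel was scaled per plate between single-strain control medians, excluding plates with high untreated ratios and rows with DsRed/GFP >10.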

[2] = test system: Staphylococcus aureus MW2 (mecA+); assay: normalized DsRed fluorescence (growth of mecA+ strain) (fraction of control range); higher = more growth of mecA+ strain; conditions: compound concentration: 150 uM; cefoxitin: subinhibitory; fluorescent label: DsRed
Outline: as §1

O=c1[nH]c(=O)n([C@H]2C[C@H](O)[C@@H](CO)O2)cc1I
normalized GFP fluorescence [1]: 0.363
normalized DsRed fluorescence [2]: 0.546

COC(=O)C1=C(C#N)NC(C)=C(C(=O)OC(C)C)C1c1cccc([N+](=O)[O-])c1 (centres undefined) [Nilvadipine (ARC029)]
normalized GFP fluorescence [1]: 0.333
normalized DsRed fluorescence [2]: 1.55

O=C1CCC(N2C(=O)c3ccccc3C2=O)C(=O)N1 (centres undefined)
normalized GFP fluorescence [1]: 0.261
normalized DsRed fluorescence [2]: 0.635

COc1ccccc1N1CCN(CCCNc2cc(=O)n(C)c(=O)n2C)CC1 [Urapidil hydrochloride]
normalized GFP fluorescence [1]: 0.413
normalized DsRed fluorescence [2]: 0.557

O=c1ccn([C@@H]2O[C@H](CO)[C@@H](O)[C@H]2O)c(=O)[nH]1 [Uridine]
normalized GFP fluorescence [1]: 0.265
normalized DsRed fluorescence [2]: 0.849

CN1CC(=O)N2[C@H](c3ccc4c(c3)OCO4)c3[nH]c4ccccc4c3C[C@@H]2C1=O
normalized GFP fluorescence [1]: 0.112
normalized DsRed fluorescence [2]: 0.636

C[C@@H]1C[C@H]2[C@@H]3C[C@H](F)C4=CC(=O)C=C[C@]4(C)[C@@]3(F)[C@@H](O)C[C@]2(C)[C@@]1(O)C(=O)CO
normalized GFP fluorescence [1]: 0.766
normalized DsRed fluorescence [2]: 0.847

C=CC[N+]1([C@H]2C[C@H]3[C@@H]4CC[C@H]5C[C@H](O)[C@@H](N6CCOCC6)C[C@]5(C)[C@H]4CC[C@]3(C)[C@H]2OC(C)=O)CCCC1
normalized GFP fluorescence [1]: 0.279
normalized DsRed fluorescence [2]: 0.667

COc1cc2nc(N3CCN(C(=O)C4CCCO4)CC3)nc(N)c2cc1OC (centres undefined) [Terazosin HCl (Hytrin)]
normalized GFP fluorescence [1]: 0.321
normalized DsRed fluorescence [2]: 0.745

CNCC[C@H](Oc1cccc2ccccc12)c1cccs1
normalized GFP fluorescence [1]: -0.0294
normalized DsRed fluorescence [2]: 0.838

CC1(C)S[C@@H]2[C@H](NC(=O)Cc3ccccc3)C(=O)N2[C@H]1C(=O)O
normalized GFP fluorescence [1]: 0.0214
normalized DsRed fluorescence [2]: 0.0849

CCCc1nn(C)c2c(=O)[nH]c(-c3cc(S(=O)(=O)N4CCN(C)CC4)ccc3OCC)nc12
normalized GFP fluorescence [1]: 0.331
normalized DsRed fluorescence [2]: 0.655
